Data on 40 sequences can be found in the supplement of paper PMC10338343.

± gives the standard deviation.

The test system of this experiment is EfPiwi piRISC loaded with L1MC piRNA (26 nt). Description: pre-steady-state target cleavage rate (min^-1); auxiliary factor: 500 nM Ephydatia muelleri Gtsf1; guide: L1MC piRNA 5'p-UAACUAAAUACUAUGCAAGCUGUAGG; MIWI and MILI are mouse PIWI proteins and EfPiwi is from a freshwater sponge; tags in brackets are library labels; higher = faster piRNA-guided slicing of the target. Summed up:
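For Cleave-'n-Seq, a transcribed, DNA-blocked target RNA library […] met 1 nM active affinity-purified piRISC with one synthetic guide at 33 °C for 0–8 or 0–960 min in HEPES–potassium acetate buffer, with or without 500 nM GTSF1 partner protein. Uncleaved targets were sequenced and normalised to depth and weakly complementary targets, with three trials pooled and k3 capped at 0.0001 min^-1. A burst-and-steady-state fit supplied the pre-steady-state cleavage rate.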
Turning to UCCUGGAUGAGCUUGCGUAGUAUUUAGUUA, the “pre-steady-state target cleavage rate” value was 0.00425 ± 0.0038. Take UCCUGGAUCAGCUUGCAUAGUUUUUAGUUA: the “pre-steady-state target cleavage rate” value turned out to be 0.00592 ± 0.0018.

For the sequence UCCUGGUACAGCAUGCAUUGUAUUUAGUUA, the “pre-steady-state target cleavage rate” value is 0.00628 ± 0.0022.

For the sequence UCCUGGUAAAGCUUGCAUAGUAUUUAGUUA, the “pre-steady-state target cleavage rate” value worked out at 0.00606 ± 0.002. On to UCCUCUCUACAGCUUGCAUAGUAUUUAGUUA, for which the “pre-steady-state target cleavage rate” value was 0.0164 ± 0.006. Then UCCUGGAUGUGGAUGCAUAGUAUUUAGUUA, with 0.00943 ± 0.0037; and UCCUGGAUCAGUCUUGCAUAGUAUUUAGUUA, with 0.0152 ± 0.0042; and UCCUGGUACAGCUUGCAUAGUAUUAAGUUA, with 0.00521 ± 0.0021. As to UCCUGGAUCAGCUUGCAUAGUAUUUAGUGUA, the “pre-steady-state target cleavage rate” value worked out at 0.0168 ± 0.0061. On to UCCUGGAUGUGCUUUGCAUAGUAUUUAGUUA, for which the “pre-steady-state target cleavage rate” value came out at 0.00805 ± 0.003.

Take UCCUGGUUGAGCUUGCAUAGUAUUUAGUUA: the “pre-steady-state target cleavage rate” value is 0.0176 ± 0.0053. Consider UCCUCGUACAGCUUGCAUAGUAUUUUGUUA, for which the “pre-steady-state target cleavage rate” value was 0.007 ± 0.0031.

With UCCUCCUAGAGCUUGCAUAGUAUAUAGUUA, the “pre-steady-state target cleavage rate” value came to 0.00597 ± 0.0022. As for UCCUGGAUGAGCUUGCAUAGUAUGUUAGUUA, the figure is 0.00879 ± 0.0036. As for UCCUGGAUCAGCUUGGCAUAGUAUUUAGUUA, the figure is 0.0127 ± 0.0034; as for UCCUGGUAGAGCUUGCAUAGUAUUUUGUUA, 0.00292 ± 0.0029. Then UCCUGCAUCAGCUUGCAUAGUAUUUAGUAA, with 0.00847 ± 0.0021. Take UCCUGGAUGUCGAUGCAUAGUAUUUAAGUUA: the “pre-steady-state target cleavage rate” value came out at 0.00522 ± 0.0045. For the sequence UCCUGGAUCUAGCUUGCAUAGUAUUUAGUUA, the “pre-steady-state target cleavage rate” value came to 0.0755 ± 0.019. As for UCCUGGAUCAGCUUGCAUAGUAUUUAUUUA, the figure is 0.00293 ± 0.0028. Take UCCUGGAUGAGCUUGCAUAGUAUUUAGUAA: the “pre-steady-state target cleavage rate” value was 0.00367 ± 0.0022.

With UCCUGCAUACAGCUUGCAUAGUAUUUAGUUA, the “pre-steady-state target cleavage rate” value worked out at 0.11 ± 0.032.

For the sequence UCCUGCUACAGCUUGCUUAGUUUUUAGUUA, the “pre-steady-state target cleavage rate” value came out at 0.0055 ± 0.0019. As for UCCUGCUACAGCUUGCAUGGUAUUUAGUUA, the figure is 0.0201 ± 0.0061; as for UCCUGGAUCUGGUUGCAUAGUAUUUAGUUA, 0.0604 ± 0.015. On to UCCUGGUACAGGUUGCAUACUAUUUAGUUA, for which the “pre-steady-state target cleavage rate” value was determined as 0.00258 ± 0.002.

In the case of UCCUCCUACCAGCUUGCAUAGUAUUUAGUUA, the “pre-steady-state target cleavage rate” value is 0.0186 ± 0.0056. In the case of UCCUCGUACAGCUUGCUUAGUAUUUAGUUA, the “pre-steady-state target cleavage rate” value worked out at 0.0519 ± 0.012. Turning to UCCUCCUACAGGUUGCAUAGUAUUUAGUAA, the “pre-steady-state target cleavage rate” value was determined as 0.00547 ± 0.0022. In the case of UCCUGGAUCUGCUUGCAUUGUAUUUAGUUA, the “pre-steady-state target cleavage rate” value is 0.00657 ± 0.003. On to UCCUGGAACAGCAUGCAUAGUAAUUAGUUA, for which the “pre-steady-state target cleavage rate” value came to 0.0139 ± 0.0048. As for UCCUGGUACAGCUUCAUAGUAUUUAGUUA, the figure is 0.0159 ± 0.0055; as for UCCUGCUACAGCAUGCAUUGUAUUUAGUUA, 0.0119 ± 0.0032; as for UCCUGGAACAGACUUGCAUAGUAUUUAGUUA, 0.0135 ± 0.0042.

UCCUGGAACAGCUUGCAUAGUAUUUAAGUUA: the “pre-steady-state target cleavage rate” value was found to be 0.0138 ± 0.0052. Then UCCUCCUACAGCUUGCUUAGUAUUUAGUAA, with 0.00594 ± 0.0027.

On to UCCUGGAUCAGCUUGCAUAGUCUUUAGUUA, for which the “pre-steady-state target cleavage rate” value amounted to 0.0204 ± 0.0053.

In the case of UCCUGGAUCAGCUAGCAUAGUAUUUAGUUA, the “pre-steady-state target cleavage rate” value is 0.0313 ± 0.009.

For the sequence UCCUGGAAGAGCUAGCAUAGUAUUUAGUUA, the “pre-steady-state target cleavage rate” value worked out at 0.00727 ± 0.0022.

On to UCCUGGAACUGCUUGCAUAGUAUUUAGUUA, for which the “pre-steady-state target cleavage rate” value worked out at 0.0203 ± 0.006.
